For nine sequences, binding signal results are on record in article PMC8384837, “Expanding the binding specificity for RNA recognition by a PUF domain”.

What all share (test): yeast three-hybrid, YBZ-1, SC-Leu-His + 0.5 mM 3-AT, 4 days
Conditions in all cases: tags: N-Gal4 AD-HA kept; label: inside an RPR1-promoter hybrid RNA with tandem MS2 sites; ssRNA

Experiment [1] concerns the target PUM1 PUF domain R1-SFK (Homo sapiens, UniProt Q14671 828-1176, R864F;Q867K). The gist of the method:
(§1)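 The interaction score is the log change in variant frequency from input to selection. Scores were computed in log2 with a pseudocount of 1 for absent variants, using Illumina sequencing of PCR-amplified repeat regions. The input came from four days on SC-Leu and the selection from four days on SC-Leu-His + 0.5 mM 3-AT. The cells were strain YBZ-1 (LexA–MS2 coat fusion, HIS3 reporter) co-expressing Pumilio-1 PUF domain libraries and matching RNA elements from a centromeric plasmid.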

In experiment [2] the target is PUM1 PUF domain R5-NSI (Homo sapiens, UniProt Q14671 828-1176, C1007N;R1008S;Q1011I). The gist of the method:
as §1

The target of experiment [3] is PUM1 PUF domain R7-RQR (Homo sapiens, UniProt Q14671 828-1176, S1079R;N1080Q;E1083R). The gist of the method: as §1
Experiment [4] concerns the target PUM1 PUF domain R7-TMG (Homo sapiens, UniProt Q14671 828-1176, S1079T;N1080M;E1083G). The gist of the method:
as §1

Experiment [5] concerns the target PUM1 PUF domain R1-QLT (Homo sapiens, UniProt Q14671 828-1176, S863Q;R864L;Q867T). Summed up:
as §1

Experiment [6] concerns the target PUM1 PUF domain R3-LHY (Homo sapiens, UniProt Q14671 828-1176, C935L;R936H;Q939Y). Summed up: as §1
For experiment [7], the target named is PUM1 PUF domain R3-RRE (Homo sapiens, UniProt Q14671 828-1176, C935R;Q939E). Summed up:
as §1

For experiment [8], the target named is PUM1 PUF domain R4-KSQ (Homo sapiens, UniProt Q14671 828-1176, N971K;H972S). Summed up:
as §1

Experiment [9] addresses PUM1 PUF domain R4-DFV (Homo sapiens, UniProt Q14671 828-1176, N971D;H972F;Q975V). The gist of the method:
as §1

Experiment [10] addresses T1, PUM1 PUF domain R6-GFM (Homo sapiens, UniProt Q14671 828-1176, N1043G;Y1044F;Q1047M).
T1 sequence: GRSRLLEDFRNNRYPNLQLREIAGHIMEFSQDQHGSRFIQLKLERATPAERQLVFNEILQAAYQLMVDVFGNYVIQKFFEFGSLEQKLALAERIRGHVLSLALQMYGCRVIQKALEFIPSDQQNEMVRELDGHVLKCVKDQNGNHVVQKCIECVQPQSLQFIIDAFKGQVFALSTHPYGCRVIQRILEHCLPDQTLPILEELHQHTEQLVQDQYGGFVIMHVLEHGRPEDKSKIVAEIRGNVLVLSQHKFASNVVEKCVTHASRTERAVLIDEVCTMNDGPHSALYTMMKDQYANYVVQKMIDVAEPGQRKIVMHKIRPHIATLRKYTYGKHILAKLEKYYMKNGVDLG
The gist of the method: as §1

PUM1 PUF domain R7-RQR, sequence (Q14671 828-1176 S1079R/N1080Q/E1083R): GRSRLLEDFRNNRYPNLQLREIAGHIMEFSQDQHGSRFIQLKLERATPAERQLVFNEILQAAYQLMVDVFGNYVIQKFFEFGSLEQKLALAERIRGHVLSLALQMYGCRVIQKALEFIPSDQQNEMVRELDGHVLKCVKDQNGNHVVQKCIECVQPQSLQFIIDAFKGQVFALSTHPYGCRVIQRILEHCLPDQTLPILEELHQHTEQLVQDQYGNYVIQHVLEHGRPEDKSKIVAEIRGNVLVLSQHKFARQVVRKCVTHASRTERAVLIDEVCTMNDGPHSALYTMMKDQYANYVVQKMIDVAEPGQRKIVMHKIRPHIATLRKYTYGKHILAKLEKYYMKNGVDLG
PUM1 PUF domain R7-TMG, sequence (Q14671 828-1176 S1079T/N1080M/E1083G): as the sequence (Q14671 828-1176 S1079R/N1080Q/E1083R) above, with R252T, Q253M, R256G counted along it
PUM1 PUF domain R5-NSI, sequence (Q14671 828-1176 C1007N/R1008S/Q1011I): as the sequence (Q14671 828-1176 S1079R/N1080Q/E1083R) above, with C180N, R181S, Q184I, R252S, Q253N, R256E counted along it

As for “GGCUAGAACUAGUGGAUCCCCCGGCGCCCGGCGGCUCGAGCCCGGGUAAGUGUAAAUCGUCUGCAUGCCGCCGGGCGCCAUGCCUGCAGGUCGACUCUAGAAAACAUG”, the binding signal in [1] was 6.11 log2 enrichment (interaction score).
As for “GGCUAGAACUAGUGGAUCCCCCGGCGCCCGGCGGCUCGAGCCCGGGUAAGUGUUAAUAGUCUGCAUGCCGCCGGGCGCCAUGCCUGCAGGUCGACUCUAGAAAACAUG”, the binding signal in experiment [2] was 3.96 log2 enrichment (interaction score).
As for “GGCUAGAACUAGUGGAUCCCCCGGCGCCCGGCGGCUCGAGCCCGGGUAAGUUUAAAUAGUCUGCAUGCCGCCGGGCGCCAUGCCUGCAGGUCGACUCUAGAAAACAUG”, the results for the binding signal in experiment [3] and in experiment [4] were 4.97 log2 enrichment (interaction score) and 2.65 log2 enrichment (interaction score), respectively.
Turning to “GGCUAGAACUAGUGGAUCCCCCGGCGCCCGGCGGCUCGAGCCCGGGUAAGUCUAAAUAGUCUGCAUGCCGCCGGGCGCCAUGCCUGCAGGUCGACUCUAGAAAACAUG”, in experiment [3], the binding signal is 3.17 log2 enrichment (interaction score).
In the case of “GGCUAGAACUAGUGGAUCCCCCGGCGCCCGGCGGCUCGAGCCCGGGUAAGUGUAAAUUGUCUGCAUGCCGCCGGGCGCCAUGCCUGCAGGUCGACUCUAGAAAACAUG”, the binding signal in experiment [5] was 2.41 log2 enrichment (interaction score).
In the case of “GGCUAGAACUAGUGGAUCCCCCGGCGCCCGGCGGCUCGAGCCCGGGUAAGUGUAAUUAGUCUGCAUGCCGCCGGGCGCCAUGCCUGCAGGUCGACUCUAGAAAACAUG”, the binding signal in experiment [6] was 4.13 log2 enrichment (interaction score); in [7], 3.8 log2 enrichment (interaction score).
Regarding “GGCUAGAACUAGUGGAUCCCCCGGCGCCCGGCGGCUCGAGCCCGGGUAAGUGUAUAUAGUCUGCAUGCCGCCGGGCGCCAUGCCUGCAGGUCGACUCUAGAAAACAUG”, in experiment [8], the binding signal was 3.81 log2 enrichment (interaction score).
As to “GGCUAGAACUAGUGGAUCCCCCGGCGCCCGGCGGCUCGAGCCCGGGUAAGUGUACAUAGUCUGCAUGCCGCCGGGCGCCAUGCCUGCAGGUCGACUCUAGAAAACAUG”, the binding signal in experiment [9] is 3.48 log2 enrichment (interaction score).
Consider “GGCUAGAACUAGUGGAUCCCCCGGCGCCCGGCGGCUCGAGCCCGGGUAAGUGUAAAUAGUCUGCAUGCCGCCGGGCGCCAUGCCUGCAGGUCGACUCUAGAAAACAUG”, for which the binding signal is 6 log2 enrichment (interaction score) in experiment [9] and 3.52 log2 enrichment (interaction score) in [10].
